Data from the supplement of paper PMC8975748.
Where a name gives a salt, the structure may show the parent alone. ± gives the standard deviation of the averaged measurements.

Key:
[1] = tested on: Saccharomyces cerevisiae BY4741 SeMeCo community; assay: mean cell size (pixel area) (pixels); higher = larger cells; details: 10 µM; 24 h; SM minimal medium
In short: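 A fluorescent Saccharomyces cerevisiae BY4741 community carrying four plasmids was used, with each plasmid complementing one auxotrophy and bearing a fluorescent marker. An overnight preculture at OD600 = 1.0 was diluted to OD600 = 0.3, and 70 µl went into 384-well plates acoustically predosed with drug (final 10 µM) in SM medium for 24 h. After paraformaldehyde fixation, cells were imaged by automated confocal microscopy and analysed in Harmony, giving the mean cell pixel area per well. Each value is the average of 3 replicates. Same SeMeCo high-content imaging drug screen: Selleck FDA-approved drugs at 10 µM, 24 h in SM medium, 384-well plates, 3 replicates.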

[2] = tested on: Saccharomyces cerevisiae BY4741 SeMeCo community; assay: z-score of prototroph abundance vs DMSO median; higher = larger share of this subpopulation than in DMSO controls; details: 10 µM; 24 h; SM minimal medium; subpopulation (auxotrophy): Prototroph
In short: (§1)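 Scoring was based on each subpopulation's abundance, expressed as a z-score against the vehicle-well median. A Saccharomyces cerevisiae BY4741 community with four plasmids, each restoring one auxotrophy and encoding a distinct fluorescent protein, was pre-grown overnight to OD600 1.0, diluted to 0.3, and added at 70 µl to 384-well plates acoustically predosed with library drugs (10 µM final). It then grew 24 h in minimal SM medium before paraformaldehyde fixation and automated confocal microscopy, with single-auxotroph fluorescent strains setting thresholds and autofluorescence correction.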

[3] = tested on: Saccharomyces cerevisiae BY4741 SeMeCo community; assay: z-score of subpopulation abundance vs DMSO median, subpopulation auxotrophic for M; higher = larger share of this subpopulation than in DMSO controls; details: 10 µM; 24 h; SM minimal medium; subpopulation (auxotrophy): M
In short: as §1

[4] = tested on: Saccharomyces cerevisiae BY4741 SeMeCo community; assay: z-score of subpopulation abundance vs DMSO median, subpopulation auxotrophic for L; higher = larger share of this subpopulation than in DMSO controls; details: 10 µM; 24 h; SM minimal medium; subpopulation (auxotrophy): L
In short: as §1

[5] = tested on: Saccharomyces cerevisiae BY4741 SeMeCo community; assay: z-score of subpopulation abundance vs DMSO median, subpopulation auxotrophic for U; higher = larger share of this subpopulation than in DMSO controls; details: 10 µM; 24 h; SM minimal medium; subpopulation (auxotrophy): U
In short: as §1

[6] = tested on: Saccharomyces cerevisiae BY4741 SeMeCo community; assay: z-score of subpopulation abundance vs DMSO median, subpopulation auxotrophic for H; higher = larger share of this subpopulation than in DMSO controls; details: 10 µM; 24 h; SM minimal medium; subpopulation (auxotrophy): H
In short: as §1

[7] = tested on: Saccharomyces cerevisiae BY4741 SeMeCo community; assay: z-score of subpopulation abundance vs DMSO median, subpopulation auxotrophic for LU; higher = larger share of this subpopulation than in DMSO controls; details: 10 µM; 24 h; SM minimal medium; subpopulation (auxotrophy): LU
In short: as §1

[8] = tested on: Saccharomyces cerevisiae BY4741 SeMeCo community; assay: z-score of subpopulation abundance vs DMSO median, subpopulation auxotrophic for HM; higher = larger share of this subpopulation than in DMSO controls; details: 10 µM; 24 h; SM minimal medium; subpopulation (auxotrophy): HM
In short: as §1

[9] = tested on: Saccharomyces cerevisiae BY4741 SeMeCo community; assay: z-score of subpopulation abundance vs DMSO median, subpopulation auxotrophic for HU; higher = larger share of this subpopulation than in DMSO controls; details: 10 µM; 24 h; SM minimal medium; subpopulation (auxotrophy): HU
In short: as §1

[10] = tested on: Saccharomyces cerevisiae BY4741 SeMeCo community; assay: z-score of subpopulation abundance vs DMSO median, subpopulation auxotrophic for UM; higher = larger share of this subpopulation than in DMSO controls; details: 10 µM; 24 h; SM minimal medium; subpopulation (auxotrophy): UM
In short: as §1

[11] = tested on: Saccharomyces cerevisiae BY4741 SeMeCo community; assay: z-score of subpopulation abundance vs DMSO median, subpopulation auxotrophic for HL; higher = larger share of this subpopulation than in DMSO controls; details: 10 µM; 24 h; SM minimal medium; subpopulation (auxotrophy): HL
In short: as §1

[12] = tested on: Saccharomyces cerevisiae BY4741 SeMeCo community; assay: z-score of subpopulation abundance vs DMSO median, subpopulation auxotrophic for HLU; higher = larger share of this subpopulation than in DMSO controls; details: 10 µM; 24 h; SM minimal medium; subpopulation (auxotrophy): HLU
In short: as §1

[13] = tested on: Saccharomyces cerevisiae BY4741 SeMeCo community; assay: z-score of subpopulation abundance vs DMSO median, subpopulation auxotrophic for LUM; higher = larger share of this subpopulation than in DMSO controls; details: 10 µM; 24 h; SM minimal medium; subpopulation (auxotrophy): LUM
In short: as §1

[14] = tested on: Saccharomyces cerevisiae BY4741 SeMeCo community; assay: z-score of subpopulation abundance vs DMSO median, subpopulation auxotrophic for HLUM; higher = larger share of this subpopulation than in DMSO controls; details: 10 µM; 24 h; SM minimal medium; subpopulation (auxotrophy): HLUM
In short: as §1

[15] = tested on: Saccharomyces cerevisiae BY4741 SeMeCo community; assay: z-score of subpopulation abundance vs DMSO median, subpopulation auxotrophic for LM; higher = larger share of this subpopulation than in DMSO controls; details: 10 µM; 24 h; SM minimal medium; subpopulation (auxotrophy): LM
In short: as §1

[16] = tested on: Saccharomyces cerevisiae BY4741 SeMeCo community; assay: z-score of subpopulation abundance vs DMSO median, subpopulation auxotrophic for HLM; higher = larger share of this subpopulation than in DMSO controls; details: 10 µM; 24 h; SM minimal medium; subpopulation (auxotrophy): HLM
In short: as §1

[17] = tested on: Saccharomyces cerevisiae BY4741 SeMeCo community; assay: z-score of subpopulation abundance vs DMSO median, subpopulation auxotrophic for HUM; higher = larger share of this subpopulation than in DMSO controls; details: 10 µM; 24 h; SM minimal medium; subpopulation (auxotrophy): HUM
In short: as §1

Row | SMILES | mean cell size [1] | z-score of prototroph abundance [2] | z-score of subpopulation abundance [3] | z-score of subpopulation abundance [4] | z-score of subpopulation abundance [5] | z-score of subpopulation abundance [6] | z-score of subpopulation abundance [7] | z-score of subpopulation abundance [8] | z-score of subpopulation abundance [9] | z-score of subpopulation abundance [10] | z-score of subpopulation abundance [11] | z-score of subpopulation abundance [12] | z-score of subpopulation abundance [13] | z-score of subpopulation abundance [14] | z-score of subpopulation abundance [15] | z-score of subpopulation abundance [16] | z-score of subpopulation abundance [17]
1 | CCc1cc(C(N)=S)ccn1 [Ethionamide] | 12.45 ± 0.074 | 0.06 | 0.23 | 0.86 | -0.01 | 0.59 | 0.05 | 0.03 | 0.19 | 0.25 | -0.03 | -0.14 | -0.07 | -0.72 | – | – | –
2 | CN[C@H]1C(=O)N[C@@H]2Cc3ccc(cc3)Oc3cc4cc(c3O[C@@H]3O[C@H](C(=O)O)[C@@H](O)[C@H](O)[C@H]3NC(=O)CCCCCCCCC(C)C)Oc3ccc(cc3Cl)[C@@H](O)[C@@H]3NC(=O)[C@H](NC(=O)[C@@H]4NC(=O)[C@@H](NC2=O)c2cc(cc(O)c2Cl)Oc2cc1ccc2O)c1ccc(O)c(c1)-c1c(O[C@H]2O[C@H](CO)[C@@H](O)[C@H](O)[C@@H]2O)cc(O)cc1[C@@H](C(=O)NCCCN(C)C)NC3=O [Dalbavancin] | 12.8 ± 0.072 | – | -4.48 | -0.21 | – | 4.04 | -0.56 | – | – | -0.56 | – | 2.43 | 0.72 | 0.69 | -1.16 | – | –
3 | OCCN1CCN(CC/C=C2/c3ccccc3Sc3ccc(C(F)(F)F)cc32)CC1 [Flupenthixol dihydrochloride] | 12.24 ± 0.076 | -0.24 | -0.29 | – | -0.72 | 0.73 | 0.47 | 0.47 | 0.56 | -0.35 | 0.88 | 0.47 | 0.65 | -0.47 | 0.75 | 0.33 | -0.33
4 | CN[C@@H]1[C@@H](O[C@H]2O[C@H](CO)[C@@H](N)[C@H](O)[C@H]2O)OC2C[C@@H](N)[C@@H](O[C@H]3[C@H](O)[C@@H](O)[C@H](N)C[C@@H]3N)OC2[C@@H]1O (some centres not stated) [Apramycin Sulfate] | 12 ± 0.25 | -0.43 | -0.24 | – | 0.87 | -0.41 | 0.41 | 0.03 | -0.09 | 0.56 | 0.24 | 0.36 | 0.97 | 1.47 | 0.1 | 0.1 | 0.37
5 | CCC1(c2ccccc2)C(=O)NCNC1=O [Primidone] | 12.6 ± 0.23 | 0.08 | 0.8 | -0.17 | – | – | -0.48 | 0.36 | 0.35 | 0.54 | -0.36 | -0.29 | 0.18 | 0.15 | -0.37 | – | –
6 | CCCC(=O)OCOC(=O)C1=C(C)NC(C)=C(C(=O)OC)C1c1cccc(Cl)c1Cl (configuration not stated) [Clevidipine Butyrate] | 12.4 ± 0.13 | 1.07 | 4.72 | – | -3.89 | – | -5.98 | 2.78 | -5.62 | – | 2.31 | -3.55 | – | 0.59 | 3.42 | 3.24 | -4.83
7 | CC(NCCC(c1ccccc1)c1ccccc1)c1ccccc1 (configuration not stated) [Fendiline hydrochloride] | 12.1 ± 0.2 | 1.56 | -1.56 | – | -0.43 | -1.47 | -0.77 | -1.15 | -0.97 | -1.15 | -0.41 | -0.27 | – | -0.29 | -0.45 | -0.59 | -0.72
8 | Cc1[nH]c(=O)c(C#N)cc1-c1ccncc1 [Milrinone] | 12.4 ± 0.18 | 1 | -0.56 | -0.03 | 0.34 | -0.52 | -0.56 | -0.67 | -0.62 | -0.1 | -0.41 | -0.86 | -0.06 | -1.21 | – | – | –
9 | NC[C@H]1O[C@H](O[C@H]2[C@H](O)[C@@H](O[C@H]3O[C@H](CO)[C@@H](O)[C@H](N)[C@H]3O)[C@H](N)C[C@@H]2N)[C@H](N)C[C@@H]1O [Tobramycin] | 11.72 ± 0.043 | 0.02 | 0.73 | -0.45 | 0.79 | -1.81 | -0.02 | -0.2 | 0 | 0.54 | -0.46 | -0.41 | -0.69 | -1.08 | – | – | 0.03
10 | CCC(C)(C)c1ccc(CC(C)CN2C[C@@H](C)O[C@@H](C)C2)cc1 (some centres not stated) [Amorolfine HCl] | 12 ± 0.35 | – | 9.64 | -4.45 | 1.83 | 8.59 | -0.63 | 8.92 | 5.04 | 10 | 1.91 | 2.33 | 3.94 | 5.77 | – | – | 6
11 | CNCCC(Oc1ccc(C(F)(F)F)cc1)c1ccccc1 (configuration not stated) [Fluoxetine HCl] | 12.4 ± 0.14 | 0.06 | 0.18 | – | 0 | – | 0.51 | -0.49 | -0.26 | 0.29 | -0.68 | 0.27 | – | 0.65 | 0 | -0.31 | -0.15
12 | COc1cc2c(cc1OC)C(=O)C(CC1CCN(Cc3ccccc3)CC1)C2 (configuration not stated) [Donepezil HCl] | 12 ± 0.22 | 0.26 | 0.12 | -0.02 | -0.01 | 0.71 | -0.36 | -0.33 | 0.45 | – | -0.23 | -0.1 | -0.52 | -1.2 | – | – | 0.3
13 | CCN(CC)CCNC(=O)c1cc(Cl)c(N)cc1OC [Metoclopramide HCl] | 12.4 ± 0.31 | 0.83 | 1.12 | – | -1.06 | -1.04 | -1.25 | 1.14 | -0.72 | -1.49 | 0.1 | -0.43 | – | -0.49 | 0.33 | -0.58 | -1.06
14 | CCCCN1CCCC[C@H]1C(=O)Nc1c(C)cccc1C [Levobupivacaine HCl] | – | – | -1.02 | 0.42 | -0.04 | -0.68 | -0.09 | -1.34 | 0.14 | -0.49 | -0.46 | -0.48 | -0.33 | -0.43 | -0.55 | – | -0.73
15 | CN1C2CCCC1CC(NC(=O)c1nn(C)c3ccccc13)C2 (configuration not stated) [Granisetron] | – | -0.04 | 1.71 | -0.54 | 0.07 | -1.03 | -0.92 | – | -0.71 | 0.55 | -1.17 | -0.07 | -0.48 | – | -0.49 | – | 0.05
16 | Cc1nc(Nc2ccc(F)cc2)nc(N2CCc3ccccc3C2C)c1C (configuration not stated) [Revaprazan Hydrochloride] | – | -0.48 | -0.84 | 0.02 | – | – | 0.2 | – | 0.79 | 1.11 | 0.35 | -0.07 | 0.27 | 0.14 | 0.05 | – | 0.45
